This passage reports growth inhibition results from PubChem BioAssay (NCI).

About 79,000 compounds went through this panel and 15% of them were active in at least one assay; those are over-represented in the sample as a whole. Values without a mark were called inactive. No stated cut-off is given here; in the data, active means growth inhibition above about 70%; inactive means the rest.

The experiment can be described thus: NCI Yeast Anticancer Drug Screen. Data for the mlh1 strain (AID 171).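 Further: 0% = growth of vehicle-treated control cultures of the same strain.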 To be noted: S. cerevisiae mlh1 strain growth inhibition; at 1.2 µM; stronger effect = higher value. An outline of the steps: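 Yeast carrying a defined genetic alteration in DNA damage repair or cell cycle control were exposed to test compounds. Growth inhibition was measured relative to vehicle-treated controls.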
For `CS(=O)(=O)SCc1ccc([N+](=O)[O-])cc1`, the growth inhibition was 6%.
For the molecule `Cc1csc(=S)n1OC(=O)NC1CCCCC1`, the growth inhibition was 8%.
Under `CCOc1ccc(NC(=O)C2=C(C)NC(C)=C(C(=O)Nc3ccc(OCC)cc3)C2c2cccc([N+](=O)[O-])c2)cc1` stands -2%; under `CC(C)(C)N=C(NO)c1ccccc1`, 3%; under `CCCCC/C(=C(\C#N)C(=O)OCC)c1ccccc1`, -2%.
As for `O=C(NCCCl)Sc1ccc(Cl)cc1`, the figure is -5%; as for `O=C1Nc2ccc(Br)cc2C1=Nc1ccc2c(c1)OCO2`, -8%.
`CCC(C)OC(=O)Nc1ccc(C)c(NC(=O)OC(C)CC)c1` (centres undefined): the growth inhibition is -1%.
As for `O=C(O)c1cc2ccc(Cl)cc2c(O)c1C1=CCCCC1`, the figure is 26%; as for `CN(C)Cc1cc(N=Nc2ccc(Cl)cc2)ccc1OC(=O)c1ccccc1`, 2%.
Under `CN1CCN(C(=O)/C=C/C(=O)c2ccccc2)CC1` stands -1%; under `CCCC/C=C/C(C)(C(=O)OCC)C(=O)OCC`, -4%.
As for `Cc1nc(-c2cc3cc([N+](=O)[O-])ccc3oc2=O)cs1`, the figure is -2%.
As for `Cc1nc2ccccc2nc1NNc1ccccc1`, the growth inhibition was 1%.
Under `CN(C)[C@@H]1C(=O)C(C(N)=O)=C(O)[C@@]2(O)C(=O)C3=C(O)c4c(O)cccc4C[C@H]3C[C@@H]12` stands -13%; under `COc1ccc(NC(=O)CC2SC(=Nc3ccccc3C)NC2=O)c([N+](=O)[O-])c1` (centres undefined), 0%.
As for `COc1cc(O)c2c(c1O)C(=O)c1cc(C)ncc1C2=O`, the figure is 7%; as for `CSc1nnc(SC)nn1`, -2%.
Under `COc1cc(/C=C2\CCC/C(=C\c3ccc(O)c(OC)c3)C2=O)ccc1O` stands -8%.
As to `CN(C)CCNC(=O)c1cccc2cc([N+](=O)[O-])ccc12`, the growth inhibition was -7%.
As for `CCC(C)(C)c1ccc(Oc2cccc(C(=O)O)c2)cc1`, the figure is 1%; as for `CCCCCCSc1ncnc2[nH]ncc12`, -1%.
As for `CC(=O)Nc1ccc(/C=C/[N+](=O)[O-])cc1`, the figure is -1%; as for `CCOC(=O)c1[nH]n(-c2ccccc2)c(=O)c1C=NC(=S)C(N)=S`, 22%; as for `CCCC(O)C1CC(C(C)C)CCC1C` (centres undefined), -2%.
`O=[n+]1c2ccccc2n([O-])c2cc(Br)ccc21`: the growth inhibition was -3%.
As for `CN(C)CCNC(=O)c1cccc2c1Oc1c(cccc1[N+](=O)[O-])O2`, the figure is 15%.
For `Nc1ncc(-c2ccc(Br)cc2)s1`, the growth inhibition is -9%.
As for `Cc1cc2cc3cc(C)c(N)cc3nc2cc1N`, the growth inhibition is -10%.
Under `CC12C(=O)OC(=O)C(c3ccccc31)c1ccccc12` stands -11%.
As for `c1ccc2c(OCC3CO3)cccc2c1` (centres undefined), the figure is 0%; as for `CCOC(=N)c1ccc(O)c(OC)c1`, -2%.
Regarding `Nc1cc(N)c(N=Nc2cccc3c(S(=O)(=O)O)cccc23)cc1N=Nc1cc([N+](=O)[O-])ccc1O`, the growth inhibition is -15%.
As for `COC(=O)Oc1cc(Cl)c(Cl)cc1Cl`, the figure is 1%; as for `O=C(O)C1CC(c2ccccc2)=NN1c1ccccc1` (centres undefined), -31%.
As to `COc1cc([C@@H]2c3cc4c(cc3[C@@H](Nc3ccc(NC(=O)c5cc([N+](=O)[O-])cn5C)cc3)[C@H]3COC(=O)[C@H]23)OCO4)cc(OC)c1O`, the growth inhibition is -15%.
As for `O=C(O)c1ccccc1/C=N/N=C1c2ccccc2-c2ccccc21`, the figure is 1%; as for `O=C1CC(=O)c2ccccc21`, -1%.
As for `Nc1ncnc2c1ncn2C1OC(CO)CC1O` (centres undefined), the figure is -22%.
